High-throughput results (PubChem BioAssay)
ALDH1A1 inh: qHTS Assay for Inhibitors of Aldehyde Dehydrogenase 1 (ALDH1A1). Aldehyde dehydrogenase 1A1 (Homo sapiens), P00352. Purified ALDH1A1, NADH fluorescence, propionaldehyde substrate. Potency, µM (doses to about 75.3 µM), for inactives: at the top dose activity, negative = inhibition, most hits filed as inhibitors. hit rate 7.3% among 220,000. AID 1030, 2008;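 also: potency is read from the fitted curve at half-maximal effect; plate controls were no enzyme wells and a reference inhibitor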
Target sequence (P00352 whole entry, looked up): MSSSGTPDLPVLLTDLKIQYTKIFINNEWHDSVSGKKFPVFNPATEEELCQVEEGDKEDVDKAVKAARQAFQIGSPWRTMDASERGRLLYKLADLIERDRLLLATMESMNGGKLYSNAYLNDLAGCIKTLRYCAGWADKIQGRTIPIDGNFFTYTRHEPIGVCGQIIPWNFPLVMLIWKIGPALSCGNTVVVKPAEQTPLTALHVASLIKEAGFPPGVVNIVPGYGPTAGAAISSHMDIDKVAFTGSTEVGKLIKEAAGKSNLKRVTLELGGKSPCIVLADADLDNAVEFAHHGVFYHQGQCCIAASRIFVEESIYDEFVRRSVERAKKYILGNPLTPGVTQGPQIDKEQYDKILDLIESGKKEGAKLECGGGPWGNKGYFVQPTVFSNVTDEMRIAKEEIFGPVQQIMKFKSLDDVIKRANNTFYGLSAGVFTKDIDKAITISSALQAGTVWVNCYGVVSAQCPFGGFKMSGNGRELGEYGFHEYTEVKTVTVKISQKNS
IMPase inh: qHTS Assay for Identifying the Cell-Membrane Permeable IMPase Inhibitors | Inositol monophosphatase 1 (Rattus norvegicus), P97697 | AID 901, 2007 | inhibition (IP1 accumulation), % at 46.1 µM | CHO-M1 cells, IP1 accumulation, HTRF TR-FRET ratio | 120,000 tested, under 10 active; active = well fitted curve in the direction sought with a large enough effect in the signal ratio, not every such curve was filed as active; inconclusive = small, poorly fitted or top-dose-only effect, or a change in a side signal; inactive = no such curve, though single readings can be large or run the other way; the % refers to the signal ratio;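 also: cells stimulated with carbachol in lithium chloride buffer; plate controls were DMSO basal wells for no effect and reference inhibitor wells for full effect; higher means more IMPase inhibition seen as more IP1 and lower FRET ratio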
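Cellular IMPase inhibition is scored as a rise in cytosolic IP1, detected by competitive TR-FRET between d2-labelled IP1 and a europium anti-IP1 antibody. M1-expressing CHO cells were stimulated with carbachol for 30 min at 37C, with lithium (50 mM LiCl) present in the buffer.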
HPGD block: qHTS Assay for Inhibitors of HPGD (15-Hydroxyprostaglandin Dehydrogenase); 15-hydroxyprostaglandin dehydrogenase [NAD(+)] (Homo sapiens), P15428; purified HPGD, NADH fluorescence kinetic, PGE2 substrate; Potency, µM, for the others: at the highest dose activity change, negative = inhibition, hits mostly inhibitors; hit rate 4.3% among 150,000; AID 894, 2007; also: potency is read from the fitted curve at half-maximal effect
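NADH formation kinetics: reaction with 30 uM PGE2 and 1 mM NAD+ (final), 20 nM enzyme, Tris-HCl pH 8 with Tween 20, after 15 min compound preincubation at room temperature. Fluorescence change, last versus first of five reads.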
Starred values were filed as active, the others as inactive; ? = inconclusive; . = no result given; [ ] = remark or other dose. Shown are actives, neighbours in structure and some others; about 9% of the full set was active somewhere. Unless noted, calls follow the shape of the dose curve; as a rule, active = well fitted inhibition curve with a large enough effect (not every such curve was filed as active); inconclusive = small, poorly fitted or top-dose-only effect, or another doubt; inactive = no such curve, though single readings can be large or run the other way. Unless noted, % is scaled to controls: 0 for no effect and ±100 for the full control effect.

SMILES | ALDH1A1 inh | IMPase inh | HPGD block
CSc1nsc(SCC(=O)N2CCc3ccccc32)n1 | ? | 5 | -22%
CC(C)OC(=O)c1cc(-c2ccc(C=O)o2)ccc1Cl | 8.9µM* | . | -28%
Cc1cc(C)cc(-n2c(C)cc(/C=N/NC(=O)CN(c3c(C)cccc3C)S(C)(=O)=O)c2C)c1 | ? | 10 | -12%
O=C1c2oc3ccc(F)cc3c(=O)c2C(c2ccncc2)N1CCN1CCOCC1 (stereo unspecified) | -10% | 9 | -13%
CCOC(=O)c1cnc(SC)nc1Sc1ccccc1Cl | 6% | 11 | 16µM*
Nc1nc(SCc2ccc(Cl)cc2)[nH]c(=O)c1-c1ccccc1 | ? | 6 | -6%
Cc1cccc2c1[nH]c1nc(N/N=C\c3ccco3)nnc12 | -16% | 1 | -7%
Cc1cc(C(=O)OCC(=O)N2c3ccccc3CC2C)c(C)o1 (stereo unspecified) | ? | 3[1.84 µM] | 0%
COc1ccc(C(=O)NCC(=O)N/N=C(C)\C=C\c2ccccc2)cc1OC | 6% | . | .
C=C(C)C(=O)c1ccc(OC)cc1 | 2% | . | -1%
CCC(=O)n1nc(NCc2ccccc2OC)nc1NCc1ccccc1OC | -8% | 21 | -10%
O=C(O)c1ccc2c(c1)N(Cc1ccccc1)C(=O)c1ccccc1S2=O (stereo unspecified) | 11% | 9 | -3%
CCC(=O)N1CCN(c2ccc(Cl)cc2NC(=O)c2ccc(N3CCCC3)c([N+](=O)[O-])c2)CC1 | 6% | 8 | -17%
CC1CCN(S(=O)(=O)c2cc(C(=O)N3CCN(c4ncccn4)CC3)ccc2Br)CC1 | -7% | . | -7%
COc1ccc(OC)c(/C=c2\sc3nc(-c4cccs4)nn3c2=O)c1 | 7% | -7[1.84 µM] | -22%
CC(=O)/C(=N/Nc1ccccc1C)N1CCOCC1 | 18µM* | -4 | -27%
Clc1ccc(-c2n[nH]c3c2CCC3)c(Cl)c1 | 9% | ? | 7.1µM*
OCCC1CN(Cc2cccn2-c2cccnc2)CCN1Cc1ccccc1 (stereo unspecified) | -1% | . | .
CCC(=O)N1CCc2cc(S(=O)(=O)NCCCN3CCN(Cc4ccccc4)CC3)ccc21 | 18µM* | ? | -18%
COc1cccc(CNC(=O)CCC2CCCN(c3cc(C)nc(N)n3)C2)c1 (stereo unspecified) | 5% | . | .
O=c1c2cc(Cl)ccc2nc(-c2ccc([N+](=O)[O-])cc2)n1O | 11µM* | . | .
CC(C)CCn1nnnc1CN1CCN(c2ccc(F)cc2)CC1 | 2% | . | .
Cc1cccc(Nc2ncnc3c2cnn3Cc2ccccc2)c1 | 22µM* | . | .
CCC(CO)NCC#Cc1ccccc1 (stereo unspecified) | 6% | . | .
Cc1ccc(S(=O)(=O)N(CC(=O)O)c2ccc(Cl)cc2)cc1 | 3% | . | -6%
SMILES | ALDH1A1 inh | IMPase inh | HPGD block
O=C(O)CCCNS(=O)(=O)c1ccc(NCc2ccccc2)c(C(=O)O)c1 | ? | 15 | ?
CCN1CCN(c2c(C(=O)c3ccc(OC)cc3)cnc3ccccc23)CC1 | 2.8µM* | . | .
COc1ccc(CNC(=O)CCc2nc(-c3ccccc3F)no2)c(OC)c1 | 10µM* | 6 | -10%
CS(=O)(=O)NCCn1ccc2ccccc21 | -3% | . | .
CCOC(=O)CSc1nc2ccccc2n1C(=O)OCC | 6% | ? | -5%
COc1ccc(S(=O)(=O)n2nc(OC(=O)C3CCCCC3)cc2N)cc1 | 2µM* | -1 | -12%
CCc1ccc(NC(=O)C(C)OC(=O)c2cccc(S(=O)(=O)N3CCc4ccccc4C3)c2)cc1 (stereo unspecified) | -4% | -10 | -19%
COc1ccc(NC(=O)Cn2c(=O)n(CC(=O)NCc3ccco3)c(=O)c3ccccc32)cc1OC | 9% | -13 | -5%
CC1CCN(c2oc(-c3cccs3)nc2S(=O)(=O)c2ccc(Cl)cc2)CC1 | . | 2 | .
N#CC1=C(N)C(C#N)(C#N)C(c2cccnc2)C2COCC=C12 (stereo unspecified) | 4% | -2 | 28µM*
Cc1[nH]c2ccccc2c1C1(O)C(=O)N(Cc2ccc3c(c2)OCO3)c2ccccc21 (stereo unspecified) | 0.71µM* | -11 | -19%
O=C(COC(=O)c1ccccn1)Nc1cc(Cl)ccc1Cl | -3% | -1 | -4%
CCCCn1c(CCC)nc([N+](=O)[O-])c1Sc1ccc(Cl)cn1 | 7.1µM* | 20 | -15%
